Source: PMC5540273 (PLoS ONE, 2017)

What was measured:
Conditions in all cases: concentration: 1 μM, replicates: in singlicate; n = 1
EPHB4 = test system: EPHB4
EPHB6 = test system: EPHB6
ERBB2 = test system: ERBB2
ERBB3 = test system: ERBB3
ERBB4 = test system: ERBB4
ERK1 = test system: T1, ERK1
T1 construct: gene MAPK3

ERK2 = test system: T2, ERK2
T2 construct: gene MAPK1

ERK3 = test system: T3, ERK3
T3 construct: gene MAPK6

ERK4 = test system: T4, ERK4
T4 construct: gene MAPK4

ERK5 = test system: T5, ERK5
T5 construct: gene MAPK7

ERK8 = test system: T6, ERK8
T6 construct: gene MAPK15

ERN1 = test system: ERN1
FAK = test system: T7, FAK
T7 construct: gene PTK2

FER = test system: FER
FES = test system: FES
FGFR1 = test system: FGFR1
FGFR2 = test system: FGFR2
FGFR3 = test system: FGFR3
FGFR4 = test system: FGFR4
FGR = test system: FGR
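Note: KINOMEscan kinase panel screen.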

SMILES | %Inh (EPHB4) | %Inh (EPHB6) | %Inh (ERBB2) | %Inh (ERBB3) | %Inh (ERBB4) | %Inh (ERK1) | %Inh (ERK2) | %Inh (ERK3) | %Inh (ERK4) | %Inh (ERK5) | %Inh (ERK8) | %Inh (ERN1) | %Inh (FAK) | %Inh (FER) | %Inh (FES) | %Inh (FGFR1) | %Inh (FGFR2) | %Inh (FGFR3) | %Inh (FGFR4) | %Inh (FGR)
COc1ccc2cc(-c3nc(-c4ccccc4C(C)C)[nH]c3-c3ccncc3)ccc2c1 [SB-660566] | 6% | 0% | 5% | 0% | 52% | 0% | 0% | 0% | 15% | 0% | 0% | 14% | 0% | 0% | 0% | 0% | 12% | 13% | 20% | 21%
Cn1cncc1C(=O)NC1CCN(c2ccnc(Nc3ccc(F)cc3)n2)C1 (stereo not shown) [GSK1379717] | 14% | 15% | 0% | 0% | 5% | 0% | 0% | 0% | 0% | 0% | 0% | 0% | 0% | 0% | 0% | 0% | 0% | 7% | 1% | 22%
COc1ccc(CSc2nnc(-c3ccc4ncsc4c3)o2)cc1C(F)(F)F | 18% | 0% | 0% | 0% | 0% | 0% | 30% | 0% | 0% | 0% | 57% | 0% | 0% | 0% | 14% | 5% | 0% | 0% | 0% | 27%
CCn1c(-c2c(N)noc2C)nc2cnccc21 [SB-737856] | 54% | 0% | 31% | 0% | 0% | 0% | 9% | 100% | 16% | 0% | 41% | 15% | 0% | 3% | 42% | 0% | 28% | 37% | 11% | 61%
CNc1nc(-c2ccc3c(N)n[nH]c3c2)cc(N2C[C@@H](C(=O)Nc3ccccc3)CC[C@H]2C)n1 [GSK2298859] | 14% | 9% | 12% | 0% | 19% | 0% | 0% | 6% | 0% | 0% | 0% | 2% | 0% | 33% | 0% | 23% | 0% | 16% | 0% | 22%
Nc1nccc(-c2c(-c3ccc(F)cc3)ncn2C2CCN(Cc3ccccc3)CC2)n1 [SB-219980] | 17% | 58% | 18% | 0% | 19% | 0% | 21% | 0% | 0% | 0% | 0% | 41% | 0% | 0% | 23% | 0% | 0% | 0% | 0% | 18%
CSc1ccc(-c2nc3n(c2-c2ccncc2)CCC3)cc1 [SKF-105561] | 21% | 15% | 0% | 0% | 3% | 0% | 0% | 0% | 0% | 0% | 1% | 0% | 0% | 0% | 28% | 1% | 0% | 0% | 0% | 25%
O=C(Nc1n[nH]c2nc(-c3cccs3)c(Br)cc12)C1CC1 [SB-735297] | 0% | 39% | 0% | 0% | 0% | 0% | 0% | 0% | 0% | 0% | 87% | 0% | 0% | 0% | 10% | 0% | 0% | 0% | 0% | 13%
COc1ccc(Nc2nccc(-c3ccc(NC(=O)c4cc5cc(F)ccc5[nH]4)cc3)n2)cc1 [GSK1229496] | 16% | 6% | 38% | 13% | 6% | 0% | 0% | 0% | 0% | 0% | 0% | 0% | 0% | 16% | 15% | 0% | 19% | 9% | 0% | 10%
Cc1c(Cn2c(C)c(C)n3c(=O)cc(N4CCOCC4)nc23)cccc1C(F)(F)F [GSK2328680] | 14% | 0% | 0% | 16% | 4% | 0% | 0% | 8% | 0% | 0% | 8% | 9% | 0% | 15% | 0% | 0% | 41% | 6% | 0% | 20%
COc1cc2ncnc(Nc3cccc(Br)c3)c2cc1OC.Cl [GI230329] | 21% | 3% | 97.1% | 41% | 72% | 0% | 0% | 6% | 22% | 0% | 0% | 2% | 0% | 31% | 0% | 0% | 22% | 11% | 0% | 26%
Cc1c(Cn2c3ccccc3n3c(=O)cc(N4CCOCC4)nc23)cccc1C(F)(F)F [GSK2306394] | 0% | 0% | 0% | 0% | 60% | 36% | 0% | 0% | 100% | 0% | 26% | 10% | 0% | 6% | 0% | 4% | 2% | 0% | 0% | 0%
Cn1cncc1-c1cc2c(Nc3ccc(OCc4ccccc4)cc3)ncnc2cn1 [GW281179] | 17% | 21% | 99.6% | 75% | 70% | 0% | 0% | 0% | 0% | 0% | 0% | 0% | 0% | 14% | 0% | 9% | 19% | 2% | 12% | 18%
FC(F)(F)c1ccccc1-c1cc(-c2c[nH]nc2-c2ccccn2)ccn1 [GW679396] | 0% | 100% | 8% | 0% | 0% | 0% | 0% | 11% | 21% | 0% | 0% | 10% | 0% | 15% | 0% | 4% | 0% | 0% | 0% | 12%
CC(C)c1cc(-c2ccc3c(N)n[nH]c3c2)nc(N)n1 [GSK2250882] | 18% | 4% | 25% | 0% | 0% | 1% | 0% | 0% | 26% | 0% | 0% | 4% | 0% | 14% | 19% | 0% | 18% | 9% | 8% | 34%
Cc1ccc(NC(=O)Nc2ccccc2F)cc1-c1ccc(C(=O)Nc2ccncc2)cc1 [GSK1398477] | 21% | 20% | 8% | 0% | 0% | 8% | 9% | 11% | 20% | 0% | 0% | 13% | 0% | 16% | 11% | 19% | 14% | 23% | 21% | 26%

SMILES | %Inh (EPHB4) | %Inh (EPHB6) | %Inh (ERBB2) | %Inh (ERBB3) | %Inh (ERBB4) | %Inh (ERK1) | %Inh (ERK2) | %Inh (ERK3) | %Inh (ERK4) | %Inh (ERK5) | %Inh (ERK8) | %Inh (ERN1) | %Inh (FAK) | %Inh (FER) | %Inh (FES) | %Inh (FGFR1) | %Inh (FGFR2) | %Inh (FGFR3) | %Inh (FGFR4) | %Inh (FGR)
Cc1ccc(NC(=O)Nc2ccccc2)cc1-c1ccc(C(=O)Nc2ccncc2)cc1 [GSK1398471] | 26% | 12% | 0% | 0% | 0% | 6% | 0% | 8% | 18% | 0% | 0% | 0% | 0% | 20% | 20% | 0% | 0% | 18% | 13% | 34%
CC(=O)c1cccc(NC(=O)NC2CCN(c3ccnc(Nc4ccc(F)cc4)n3)C2)c1 (stereo not shown) [GSK1379710] | 4% | 19% | 15% | 8% | 6% | 0% | 0% | 0% | 30% | 12% | 0% | 19% | 0% | 3% | 0% | 0% | 0% | 6% | 11% | 0%
Cc1ccccc1Cn1ccn2c(=O)cc(N3CCOCC3)nc12 [GSK2269905] | 19% | 0% | 23% | 0% | 20% | 4% | 0% | 15% | 14% | 0% | 0% | 0% | 0% | 18% | 9% | 0% | 2% | 0% | 19% | 31%
COc1ccc(Nc2nccc(N3CCC(NC(=O)C(C)c4ccc(Cl)cc4)CC3)n2)cc1 (stereo not shown) [GSK1379812] | 0% | 100% | 19% | 19% | 0% | 0% | 4% | 2% | 0% | 0% | 0% | 0% | 0% | 46% | 19% | 0% | 0% | 30% | 4% | 5%
CS(=O)(=O)CCNCc1nc(-c2ccc3ncnc(Nc4ccc(OCc5ccccc5)c(Cl)c4)c3c2)cs1.Cl [GW582764] | 8% | 0% | 100% | 58% | 97.8% | 0% | 0% | 0% | 0% | 0% | 0% | 0% | 0% | 0% | 0% | 0% | 0% | 0% | 0% | 18%
Cc1cccc2c(-c3ccncn3)c(-c3ccc(F)cc3)nn12 [GW515532] | 2% | 21% | 0% | 0% | 0% | 0% | 0% | 0% | 1% | 0% | 100% | 1% | 0% | 8% | 0% | 15% | 0% | 0% | 0% | 1%
COC(=O)C(NC(=O)NC1CCN(c2ccnc(Nc3ccc(F)cc3)n2)C1)c1ccccc1 (stereo not shown) [GSK1379712] | 6% | 92% | 20% | 0% | 0% | 2% | 0% | 0% | 24% | 13% | 0% | 4% | 0% | 19% | 0% | 0% | 0% | 7% | 19% | 8%
COc1nccc(-c2c(-c3ccc(F)cc3)ncn2CCCN2CCOCC2)n1 [SB-282852] | 0% | 17% | 40% | 46% | 4% | 0% | 0% | 0% | 0% | 0% | 4% | 16% | 0% | 0% | 0% | 46% | 0% | 0% | 0% | 1%
Cc1ccc(NC(=O)Nc2ccc(Cl)cc2)cc1-c1ccc(C(=O)Nc2ccncc2)cc1 [GSK1398472] | 23% | 2% | 25% | 0% | 0% | 0% | 0% | 15% | 3% | 0% | 0% | 0% | 0% | 15% | 0% | 0% | 39% | 13% | 14% | 18%
CCc1ccc(-c2ccc3c(c2)-c2n[nH]cc2S(=O)(=O)N3C)cc1 | 8% | 0% | 40% | 15% | 0% | 0% | 7% | 0% | 0% | 5% | 0% | 0% |  | 6% | 2% | 6% | 0% | 0% | 0% | 9%
COC(=O)c1cccc(NC(=O)NC2CCN(c3ccnc(Nc4ccc(OC)cc4)n3)C2)c1 (stereo not shown) [GSK1379746] | 19% | 37% | 65% | 24% | 23% | 0% | 0% | 5% | 2% | 6% | 0% | 5% | 0% | 13% | 0% | 0% | 0% | 0% | 4% | 11%
O=C(Nc1n[nH]c2nc(-c3cccs3)c(Br)cc12)C1CCCC1 [SB-743341] | 22% | 22% | 0% | 3% | 0% | 0% | 10% | 9% | 0% | 0% | 61% | 43% | 1% | 20% | 18% | 28% | 0% | 2% | 3% | 23%
CS(=O)(=O)CCNCc1nc(-c2ccc3ncnc(Nc4ccc5c(cnn5Cc5ccccc5)c4)c3c2)cs1.Cl.Cl [GW569716] | 8% | 21% | 100% | 98% | 92.4% | 4% | 10% | 0% | 0% | 0% | 0% | 0% | 0% | 0% | 0% | 0% | 0% | 0% | 8% | 24%
CCCCc1nn2ncccc2c1-c1ccnc(NC2CC2)n1 [GW684374] | 4% | 39% | 21% | 0% | 16% | 0% | 0% | 3% | 27% | 0% | 0% | 0% | 0% | 0% | 0% | 0% | 0% | 5% | 0% | 7%
CC(=O)c1c(C)c2cnc(Nc3ccn(C)n3)nc2n(C2CCCC2)c1=O | 0% | 6% | 0% | 0% | 0% | 0% | 0% | 15% | 17% | 9% | 17% | 0% | 0% | 9% | 0% | 0% | 0% | 0% | 11% | 0%
